# The entries come from a sample that favours hits as a whole.
# CapD inh: Bacillus anthracis CapD inhibitors, primary screen, biochemical, fluorescence intensity. purified CapD enzyme, fluorescence intensity read-out; stronger effect = lower value. CapD gamma-glutamyltranspeptidase (Bacillus anthracis Ames Ancestor). AID 492967, 2010. z-score (concentration not given with the values). 140,000 tested, 0.23% active; in the data active means z-score mostly below about -2.9, no sharp cut-off; inactive means mostly above about -1.9
# Numbers stand for hits; . = inactive.
SMILES,CapD inh
COc1ccc(-c2cnc3nc(SCCC(F)=C(F)F)nn3c2N)cc1,.
Cc1noc(/C=C/N(C)C)c1S(=O)(=O)NC1CCCCC1,-4.2
O=C(CSCC(=O)c1ccc(-c2ccccc2)cc1)Nc1ccc2ccccc2c1,.
CC(=O)Nc1ccc(C(=O)OCC(=O)N2CCCC(C)C2)cc1 (stereo not drawn),.
Cc1ccc(N=C2NC(=O)/C(=C\c3ccc(-c4ccc(C(=O)O)cc4)o3)S2)cc1,.
CSc1nc2nc(N)nc(N)c2s1,.
N#Cc1ccc(Oc2ccc(N3C(=O)CCC3=O)cc2)cc1,.
c1ccc2c(c1)sc1ccccc12,-10
Cc1cc(C(=O)O)ccc1-n1c(C)ccc1C,.
CC(=O)N(c1ccc(N(C(C)=O)S(=O)(=O)c2cccs2)cc1)S(=O)(=O)c1cccs1,.
N#COc1ccc(Oc2ccc(OC#N)cc2)cc1,-4.94
CCOC(=O)c1sc2nc(C)nc(N3CCc4ccccc4C3)c2c1C,.
N#CC(c1cccs1)c1ncc(C(F)(F)F)cc1Cl (stereo not drawn),.
Fc1ccccc1C1N(Cc2ccccc2)CCCN1Cc1ccccc1,.
FC(F)(F)c1cnc(N2CCN(c3cccc(Cl)n3)CC2)c(Cl)c1,.
CC(=O)N1N=C(COc2ccc3c(c2)OCO3)OC1c1ccc(C)cc1 (stereo not drawn),.
NC(/N=C/c1ccccc1O)=N\S(=O)(=O)c1ccc(N=Cc2ccccc2O)cc1,.
C=C1C(C(=O)NCc2ccco2)C1C(=O)NCc1ccco1 (stereo not drawn),-10
O=C(NCc1ccco1)NCC(F)(F)F,.
O=C(/C=C/c1ccc(Cl)cc1)C1(O)CCCCC1,.
N#CCC(=O)Nc1ccccc1Oc1ccccc1,.
CNC(=O)c1ccc(OCC(C)C)cc1,.
CN(C)/C=C/C(=O)c1ccc(S(=O)(=O)c2ccccc2)cc1,.
CC(=O)SC(CC(=O)O)c1nc2ccccc2s1 (stereo not drawn),-5.55
CC1=NN(c2cc(S(=O)(=O)O)c3cccc(S(=O)(=O)O)c3c2)C(=O)C1,-5.7
SMILES,CapD inh
CCCNC(=O)c1ccccc1SC,.
CCO/C=C1\SC(=S)N(c2ccc(Cl)cc2)C1=O,.
Cc1nn(-c2ccccc2)c(-n2cccc2)c1CN,.
CCO/C=C1\SC(=S)N(/N=C/c2cccc(Cl)c2)C1=O,-4.4
COc1cccc(N2CCN(C(=O)CCCn3sc4ccccc4c3=O)CC2)c1,.
O=c1[nH]c2ccccc2n1C1CCN(S(=O)(=O)c2cc(Br)c(Cl)s2)CC1,.
Cc1cc(Cl)ccc1OCCCC(=O)Nc1ccccc1C(F)(F)F,.
O=C(Cc1c[nH]c2ccccc12)N/N=C/c1ccc(Br)c(Br)c1,.
CC(=O)Oc1ccc(N(C(C)=O)S(=O)(=O)c2ccccc2)cc1,-4.2
COc1ccc(N(C(=O)c2ccccc2)S(=O)(=O)c2ccc(Cl)cc2)cc1,.
O=C(O)CCN1C(=O)/C(=C/c2ccccc2)SC1=S,.
CC(=O)OCc1cc2cccc3c2n(c1=O)CCC3,.
C(=N\n1cnnc1)/c1ccccc1,.
C=CCN1C(=O)/C(=C\c2ccc(-c3ccc(Cl)c([N+](=O)[O-])c3)o2)C(=O)NC1=S,.
NC(=S)N/N=C/c1ccco1,.
Cc1c(C(=O)/C=C/N(C)C)nnn1-c1ccc(F)c(Cl)c1,.
Cc1ccc(NC(=S)C(C#N)C(=O)Nc2ccccc2C)c(C)c1 (stereo not drawn),.
Cc1ccc(S(=O)(=O)N/N=C/c2cc(C)n(-c3ccc(N(C)C)cc3)c2C)cc1,.
O=C(O)CCN1C(=O)/C(=C/c2ccco2)SC1=S,-6.1
Cc1cc(C(=O)O)ccc1-c1ccc(/C=N/n2cnnc2)o1,.
Cc1ccccc1C(=O)c1c[nH]c(C(=O)NCc2ccccc2)c1,.
O=C1/C(=C/c2ccccc2)CCCc2ccccc21,.
S=C(N/N=C\c1ccco1)Nc1ccccc1,.
Cc1c(C(=O)/C=C/N(C)C)nnn1-c1ccccc1,-5.5
CC(Sc1nc2ccccc2s1)C(=O)O (stereo not drawn),.
SMILES,CapD inh
CC1=NN(c2ccc(C(=O)O)cc2)C(=O)C1,.
COC(=O)c1ccc2[nH]c3c(c2c1)CCCC3,.
COc1ccc(N(C(C)=O)S(=O)(=O)c2ccc(C)cc2)cc1,.
CN1CCN(c2ccc(/C=c3\sc4nc5ccccc5n4c3=O)cc2[N+](=O)[O-])CC1,.
COc1ccc(S(=O)(=O)N(CC(=O)Nc2cccc(C(F)(F)F)c2)c2ccc(Cl)cc2)cc1,.
O=C(NNc1cccc(Cl)c1)C(O)(c1ccc(Cl)cc1)c1ccc(Cl)cc1,.
O=C(O)c1ccc(Br)o1,.
O=S(=O)(c1ccc(Cl)cc1)N1CCSc2cc(Cl)ccc21,.
CN(C)/C=C/C(=O)c1cccs1,-4.9
N#Cc1ccc(Oc2ccccc2)cc1C#N,.
COC(=O)c1ccc(Br)o1,.
Cc1ccn2c(NC3CCCC3)c(-c3cccnc3)nc2c1,.
O=C(O)c1ccc2[nH]c3c(c2c1)CSCC3,-7.41
CN(C)/C=C/C(=O)c1ccsc1,-6.3
